The text below walks through data of PubChem BioAssay (EPA / NIEHS).

The source made the active and inactive calls. The calls were made as follows: active = hit-call score of the fitted dose curve at least 0.9, where 1 is the maximum; inactive = score below 0.9.

Chain of Hepatocyte nuclear factor 3-beta (Homo sapiens) (Q9Y261 whole entry, looked up): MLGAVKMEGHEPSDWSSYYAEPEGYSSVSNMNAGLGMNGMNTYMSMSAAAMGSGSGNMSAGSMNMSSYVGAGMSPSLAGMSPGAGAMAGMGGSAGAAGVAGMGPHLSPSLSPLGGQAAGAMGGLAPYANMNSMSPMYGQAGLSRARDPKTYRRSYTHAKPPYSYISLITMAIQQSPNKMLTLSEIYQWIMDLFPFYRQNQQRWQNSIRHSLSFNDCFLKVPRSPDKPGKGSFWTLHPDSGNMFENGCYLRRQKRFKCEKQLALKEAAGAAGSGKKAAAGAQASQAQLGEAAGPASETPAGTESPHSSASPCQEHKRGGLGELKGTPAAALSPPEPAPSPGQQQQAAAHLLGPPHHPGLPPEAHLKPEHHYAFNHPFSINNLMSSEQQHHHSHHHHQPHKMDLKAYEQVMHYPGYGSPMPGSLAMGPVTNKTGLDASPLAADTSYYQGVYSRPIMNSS

The target of one experiment is Hepatocyte nuclear factor 3-beta (Homo sapiens) (UniProt Q9Y261). Kind of experiment: ATG_FoxA2_CIS: Attagene CIS-FACTORIAL HepG2 Assay for human Forkhead box A2 (FOXA2) (AID 2282942). The conditions noted are these: HepG2 cis-reporter transcription factor activity, 24 h; actives raise or lower the signal. An outline of the steps:
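HepG2 cells transiently transfected with multiple cis-regulated reporter transcription units, dosed for 24 h. Reporter mRNA measured by RT-PCR, 6-FAM labelling, HpaI digestion and capillary electrophoresis; bidirectional fitting against DMSO baseline.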
On to `COc1cc(-c2ccc(N)c(OC)c2)ccc1N`, for which the molecule was classed as inactive.

For `CC(=O)C(Cl)C(=O)N(C)C` (stereo unspecified), the call was inactive.

On to `O=C(Cl)c1ccc(Cl)cc1`, for which the molecule was called inactive.

Turning to `CC(C)(C)CC(C)(C)c1ccc(O)cc1`, the molecule was classed as inactive.

Regarding `C=CC(=O)N(C)C`, the molecule was classed as inactive.

In the case of `CCOP(=O)(CN(CCO)CCO)OCC`, the molecule was called inactive.

In the case of `C(=NC1CCCCC1)=NC1CCCCC1`, the molecule was classed as inactive.

`ClC1=C(Cl)[C@]2(Cl)[C@H]3[C@H]([C@H]4C=C[C@H]3C4)[C@@]1(Cl)C2(Cl)Cl`: the outcome was inactive.

As for `CC(C)c1ccc(CO)cc1`, the result was inactive.

In the case of `CCC1(c2ccc(N)cc2)CCC(=O)NC1=O` (stereo unspecified), the molecule was called inactive.

For `COc1ccccc1OC`, the molecule was classed as inactive.

`Clc1nc(Cl)nc(Cl)n1`: the call was inactive.

Turning to `CC(C)C1CCC(Cc2ccc(Cl)cc2)C1(O)Cn1cncn1` (stereo unspecified), the molecule was classed as inactive.

On to `Cc1ccc2ccccc2c1C`, for which the result was inactive.

With `C[C@]12CC[C@H](O)CC1=CC[C@@H]1[C@@H]2CC[C@]2(C)C(=O)CC[C@@H]12`, the molecule was classed as inactive.

Consider `ClCc1cccnc1`, for which the call was inactive.

Regarding `C[C@]12CCC(=O)C[C@@H]1CC[C@@H]1[C@@H]2CC[C@]2(C)[C@@H](O)CC[C@@H]12`, the molecule was called inactive.

For the molecule `Oc1cccc2cccnc12`, the result was inactive.

Take `Cc1cc(Cl)ccc1O[C@H](C)C(=O)O`: the molecule was called inactive.

In the case of `COc1ccc(C=O)cc1`, the outcome was inactive.

As to `CNC(=O)O/N=C/C(C)(C)S(C)=O` (stereo unspecified), the molecule was classed as inactive.

For `COP(=S)(OC)Oc1ccc(S(=O)(=O)N(C)C)cc1`, the molecule was called inactive.

Consider `OCc1ccco1`, for which the result was inactive.

With `O=[N+]([O-])c1c(Cl)c(Cl)cc(Cl)c1Cl`, the result was inactive.

On to `Cc1ccc(N)cc1Cl`, for which the result was inactive.

In the case of `NC(=O)O`, the outcome was inactive.

Take `O=C(O)C(F)(F)C(F)(F)C(F)(F)C(F)(F)C(F)(F)C(F)(F)C(F)(F)C(F)(F)C(F)(F)C(F)(F)F`: the molecule was classed as inactive.

As to `O=C(Nc1ccc2[nH]ccc2c1)c1cc2cc(F)ccc2n1Cc1cccc(F)c1`, the result was inactive.

For `[O-][Cl+2]([O-])O`, the result was inactive.

As for `Nc1ccc(-c2ccc(N)c(Cl)c2)cc1Cl`, the molecule was classed as inactive.

Regarding `CCC(=O)c1ccccc1`, the molecule was called inactive.

Regarding `CCOP(=S)(OCC)SCCS(=O)(=O)CC`, the outcome was inactive.

For the molecule `Cl/C=C\C[N+]12CN3CN(CN(C3)C1)C2`, the outcome was inactive.

For `O=C1C2(Cl)C3(Cl)C4(Cl)C(Cl)(Cl)C5(Cl)C3(Cl)C1(Cl)C5(Cl)C24Cl` (stereo unspecified), the outcome was inactive.

For the molecule `CCOP(OCC)OCC`, the molecule was called inactive.

With `Clc1ccc(C2(Cn3cncn3)CC(Br)CO2)c(Cl)c1` (stereo unspecified), the outcome was inactive.

With `CCCCP(CCCC)CCCC`, the molecule was classed as inactive.

Consider `Nc1ccc(N=Nc2ccc(-c3ccc(N=Nc4c(S(=O)(=O)O)cc5cc(S(=O)(=O)O)c(N=Nc6ccccc6)c(O)c5c4N)cc3)cc2)c(N)c1`, for which the outcome was inactive.

Tested on in the next experiment: not listed separately
Description: ATG_FoxO_CIS: Attagene CIS-FACTORIAL HepG2 Assay for human Forkhead box O (FoxO) (AID 2282943). Particulars: HepG2 Attagene cis-reporter, FoxO element, mRNA; actives raise or lower the signal. An outline of the steps:
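HepG2, transient MRTU transfection (cis element, endogenous TFs). Dose 24 h. TriZol RNA → oligo(dT) RT → PCR → 6-FAM primer extension → HpaI cut → CE. Gain/loss vs DMSO.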
For the molecule `COc1cc(-c2ccc(N)c(OC)c2)ccc1N`, the molecule was called inactive.

As to `CC(=O)C(Cl)C(=O)N(C)C` (stereo unspecified), the molecule was called inactive.

Take `O=C(Cl)c1ccc(Cl)cc1`: the molecule was classed as inactive.

As to `CC(C)(C)CC(C)(C)c1ccc(O)cc1`, the molecule was classed as inactive.

For the molecule `C=CC(=O)N(C)C`, the result was inactive.

`CCOP(=O)(CN(CCO)CCO)OCC`: the call was inactive.

As for `C(=NC1CCCCC1)=NC1CCCCC1`, the molecule was classed as inactive.

Take `ClC1=C(Cl)[C@]2(Cl)[C@H]3[C@H]([C@H]4C=C[C@H]3C4)[C@@]1(Cl)C2(Cl)Cl`: the call was inactive.

As for `CC(C)c1ccc(CO)cc1`, the outcome was inactive.

`CCC1(c2ccc(N)cc2)CCC(=O)NC1=O` (stereo unspecified): the call was inactive.

In the case of `COc1ccccc1OC`, the molecule was classed as inactive.

Take `Clc1nc(Cl)nc(Cl)n1`: the result was inactive.

As to `CC(C)C1CCC(Cc2ccc(Cl)cc2)C1(O)Cn1cncn1` (stereo unspecified), the molecule was classed as inactive.

For `Cc1ccc2ccccc2c1C`, the molecule was classed as inactive.

Regarding `C[C@]12CC[C@H](O)CC1=CC[C@@H]1[C@@H]2CC[C@]2(C)C(=O)CC[C@@H]12`, the molecule was classed as inactive.

In the case of `ClCc1cccnc1`, the outcome was inactive.

In the case of `C[C@]12CCC(=O)C[C@@H]1CC[C@@H]1[C@@H]2CC[C@]2(C)[C@@H](O)CC[C@@H]12`, the result was inactive.

With `Oc1cccc2cccnc12`, the outcome was inactive.

For `Cc1cc(Cl)ccc1O[C@H](C)C(=O)O`, the result was inactive.

Turning to `COc1ccc(C=O)cc1`, the molecule was called inactive.

`CNC(=O)O/N=C/C(C)(C)S(C)=O` (stereo unspecified): the outcome was inactive.

Consider `COP(=S)(OC)Oc1ccc(S(=O)(=O)N(C)C)cc1`, for which the outcome was inactive.

As for `OCc1ccco1`, the call was inactive.

On to `O=[N+]([O-])c1c(Cl)c(Cl)cc(Cl)c1Cl`, for which the call was inactive.

Consider `Cc1ccc(N)cc1Cl`, for which the call was inactive.

Turning to `NC(=O)O`, the molecule was classed as inactive.

On to `O=C(O)C(F)(F)C(F)(F)C(F)(F)C(F)(F)C(F)(F)C(F)(F)C(F)(F)C(F)(F)C(F)(F)C(F)(F)F`, for which the call was inactive.

Turning to `O=C(Nc1ccc2[nH]ccc2c1)c1cc2cc(F)ccc2n1Cc1cccc(F)c1`, the molecule was called inactive.

As for `[O-][Cl+2]([O-])O`, the outcome was inactive.

As for `Nc1ccc(-c2ccc(N)c(Cl)c2)cc1Cl`, the molecule was called inactive.

In the case of `CCC(=O)c1ccccc1`, the result was inactive.

As for `CCOP(=S)(OCC)SCCS(=O)(=O)CC`, the molecule was called inactive.

With `Cl/C=C\C[N+]12CN3CN(CN(C3)C1)C2`, the molecule was classed as inactive.

`O=C1C2(Cl)C3(Cl)C4(Cl)C(Cl)(Cl)C5(Cl)C3(Cl)C1(Cl)C5(Cl)C24Cl` (stereo unspecified): the molecule was classed as inactive.

For the molecule `CCOP(OCC)OCC`, the molecule was called inactive.

On to `Clc1ccc(C2(Cn3cncn3)CC(Br)CO2)c(Cl)c1` (stereo unspecified), for which the molecule was called inactive.

In the case of `CCCCP(CCCC)CCCC`, the call was inactive.

In the case of `Nc1ccc(N=Nc2ccc(-c3ccc(N=Nc4c(S(=O)(=O)O)cc5cc(S(=O)(=O)O)c(N=Nc6ccccc6)c(O)c5c4N)cc3)cc2)c(N)c1`, the result was inactive.
